# Inconclusive results are not listed. Entries that show only a call come without a potency. Calls of active or inactive are those of the source. Calls follow the shape of the dose curve; as a rule, active = well fitted curve in the direction sought with a large enough effect; inconclusive = small, poorly fitted or top-dose-only effect, or another doubt; inactive = no such curve, though single readings can be large; an effect the other way counts as inactive or inconclusive.
# What was measured:
# [1] = Identifying Small Molecule Inhibitors of Pancreatic Cancer Stem Cells (SN12C, Adherent) (AID 1259358);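 also: cell survival measured after 48 h of compound exposure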; also: potency is read from the fitted curve at half-maximal effect
# Method in brief: (§1)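 Viability is scored by CellTiter-Glo luminescence 48 h after dosing, expressed as percent activity against vehicle and no-cell references. Spheroid formats rely on cells cultured 14 days in stem cell media beforehand.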
# [2] = Identifying Small Molecule Inhibitors of Pancreatic Cancer Stem Cells (SN12C, Spheroid) (AID 1259360); conditions: Potency: SN12C spheroid viability; also: potency is read from the fitted curve at half-maximal effect
# Method in brief: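 Monolayer and spheroid cultures are compared. Spheroids form over 14 days in stem cell medium on hydrogel-coated low-attachment plates, then are exposed to compound for 48 h before CellTiter-Glo luminescence.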
# [3] = Identifying Small Molecule Inhibitors of Pancreatic Cancer Stem Cells (A278, Adherent) (AID 1259361);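 also: viability read after 48 h compound exposure; nearly all actives have a fitted effect of over 35% in size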
# Method in brief: as §1
# [4] = P-glycoprotein substrates identified in KB-3-1 adenocarcinoma cell line, qHTS therapeutic library screen (AID 1346986); also: nearly all actives have a fitted effect of over 60% in size;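 also: potency is read from the fitted curve at half-maximal effect; potency is for cytotoxicity meaning loss of cell viability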
# Method in brief: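 Resistance attributable to P-gp was assessed by comparing AC50 in KB-8-5-11 with parental KB-3-1 and by tariquidar reversal. Cells were exposed 72 h and viability read by CellTiter-Glo.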
# [5] = Identifying Small Molecule Inhibitors of Pancreatic Cancer Stem Cells (Panc1, Spheroid) (AID 1259359);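 also: potency is read from the fitted curve at half-maximal effect; compound exposure lasted 48 h before reading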
# Method in brief: as §1
smiles,measurement,setting,value
CCC(C)N(C)C(=O)c1cc2ccccc2c(-c2ccccc2Cl)n1 (stereo not given),Potency,[1],inactive
same,Potency,[2],inactive
same,IC50 (viability decrease),[3],inactive
O=C(NOC[C@H](O)CO)c1ccc(F)c(F)c1Nc1ccc(I)cc1F,Potency,[2],0.0053 µM (active)
CO[C@@H]1[C@H](N(C)C(=O)c2ccccc2)C[C@H]2O[C@]1(C)n1c3ccccc3c3c4c(c5c6ccccc6n2c5c31)C(=O)NC4,Potency,[4],1.3 µM (active)
c1ccc(-c2nn3c(c2-c2ccnc4cc(OCCN5CCOCC5)ccc24)CCC3)nc1,Potency,[1],inactive
same,Potency,[4],inactive
CCOC(=O)C1=C[C@@]2(CC)CCCN3CCc4c(n1c1ccccc41)[C@H]32,Potency,[2],inactive
same,IC50 (viability decrease),[3],inactive
N#CC[C@H](C1CCCC1)n1cc(-c2ncnc3[nH]ccc23)cn1,Potency,[2],inactive
O=C(Nc1ccc(F)c(C(F)(F)F)c1)Nc1nnc(-c2ccncc2)s1,IC50 (viability decrease),[3],14.8 µM (active)
CC(C)(C)OC(=O)CN(Cc1ccc(Cl)cc1)Cc1ccc([N+](=O)[O-])s1,Potency,[1],4.69 µM (active)
same,Potency,[5],7.43 µM (active)
same,Potency,[2],inactive
Nc1ncnc2nc(-c3ccc(N4CCOCC4)nc3)cc(-c3cccc(Br)c3)c12,Potency,[1],inactive
same,IC50 (viability decrease),[3],26.4 µM (active)
same,Potency,[4],inactive
CC(C)c1onc(-c2c(Cl)cccc2Cl)c1COc1ccc(/C=C/c2cccc(C(=O)O)c2)c(Cl)c1,Potency,[1],inactive
same,Potency,[5],18.7 µM (active)
OCCC#Cc1nc(-c2ccc(F)cc2)c(-c2ccncc2)n1CCCc1ccccc1,Potency,[2],20.9 µM (active)
Cc1ccccc1C(C(=O)NC1CCCC1)N(C(=O)Cn1cnc2ccccc21)c1cccc(F)c1 (stereo not given),Potency,[1],inactive
same,Potency,[2],inactive
COc1cc2c(cc1OC)CN(CCc1ccc(NC(=O)c3cccc4c(=O)c5cccc(OC)c5[nH]c34)cc1)CC2,Potency,[1],inactive
same,Potency,[2],inactive
same,IC50 (viability decrease),[3],10.5 µM (active)
